Laboratory results reported in ChEMBL document CHEMBL2218924, “A broad activity screen in support of a chemogenomic map for kinase signalling research and drug discovery” (Biochem J, 2013).

Key:
[1] = target: ALK tyrosine kinase receptor (Homo sapiens) (UniProt Q9UM73); details: at 10 µM
[2] = target: T1, Activin receptor type-1B (Homo sapiens) (UniProt P36896); details: at 1 µM
T1 sequence (whole entry): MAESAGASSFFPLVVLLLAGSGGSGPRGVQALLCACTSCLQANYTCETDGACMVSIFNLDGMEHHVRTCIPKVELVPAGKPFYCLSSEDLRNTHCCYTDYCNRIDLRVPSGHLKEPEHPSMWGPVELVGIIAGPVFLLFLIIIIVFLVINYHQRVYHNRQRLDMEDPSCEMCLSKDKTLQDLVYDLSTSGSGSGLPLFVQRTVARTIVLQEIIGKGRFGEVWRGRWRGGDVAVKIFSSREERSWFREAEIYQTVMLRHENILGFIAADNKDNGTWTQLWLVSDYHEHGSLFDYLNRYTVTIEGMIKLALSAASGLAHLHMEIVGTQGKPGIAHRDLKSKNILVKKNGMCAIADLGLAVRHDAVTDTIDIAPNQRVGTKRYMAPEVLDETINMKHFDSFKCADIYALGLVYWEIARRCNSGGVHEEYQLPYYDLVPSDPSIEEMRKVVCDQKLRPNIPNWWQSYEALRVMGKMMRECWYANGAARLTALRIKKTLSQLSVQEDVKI

[3] = target: T1, Activin receptor type-1B (Homo sapiens); details: at 10 µM
[4] = target: T2, AMP-activated protein kinase (AMPK) alpha-1/beta-1/gamma-1 (Homo sapiens) (UniProt P54619+Q9Y478+Q13131); details: at 1 µM
T2 sequence (P54619 whole entry): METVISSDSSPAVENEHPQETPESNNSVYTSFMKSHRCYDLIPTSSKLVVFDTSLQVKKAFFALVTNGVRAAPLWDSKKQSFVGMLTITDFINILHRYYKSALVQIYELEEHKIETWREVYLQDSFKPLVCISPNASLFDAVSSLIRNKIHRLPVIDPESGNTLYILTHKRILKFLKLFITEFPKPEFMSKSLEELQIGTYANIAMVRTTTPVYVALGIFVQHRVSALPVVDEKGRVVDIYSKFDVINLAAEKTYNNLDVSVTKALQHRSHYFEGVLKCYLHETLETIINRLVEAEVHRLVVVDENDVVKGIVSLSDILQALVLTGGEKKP
T2 sequence (Q13131 whole entry partner): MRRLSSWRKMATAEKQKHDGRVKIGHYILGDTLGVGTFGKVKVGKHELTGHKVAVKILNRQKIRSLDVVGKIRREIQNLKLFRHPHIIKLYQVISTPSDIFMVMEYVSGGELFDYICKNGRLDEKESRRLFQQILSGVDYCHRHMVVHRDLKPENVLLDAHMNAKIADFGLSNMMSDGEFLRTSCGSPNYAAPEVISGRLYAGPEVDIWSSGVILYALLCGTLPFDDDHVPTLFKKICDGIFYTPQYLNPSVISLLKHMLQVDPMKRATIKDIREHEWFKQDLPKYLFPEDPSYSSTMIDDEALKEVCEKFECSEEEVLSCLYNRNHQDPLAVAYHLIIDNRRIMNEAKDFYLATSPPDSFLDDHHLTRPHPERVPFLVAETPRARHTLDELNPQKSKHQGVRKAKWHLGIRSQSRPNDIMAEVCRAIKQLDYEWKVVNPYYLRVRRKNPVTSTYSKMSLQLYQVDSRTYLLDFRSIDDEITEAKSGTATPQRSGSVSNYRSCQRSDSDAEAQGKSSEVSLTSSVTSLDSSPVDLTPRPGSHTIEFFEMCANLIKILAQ
T2 sequence (Q9Y478 2-270 partner limits assumed): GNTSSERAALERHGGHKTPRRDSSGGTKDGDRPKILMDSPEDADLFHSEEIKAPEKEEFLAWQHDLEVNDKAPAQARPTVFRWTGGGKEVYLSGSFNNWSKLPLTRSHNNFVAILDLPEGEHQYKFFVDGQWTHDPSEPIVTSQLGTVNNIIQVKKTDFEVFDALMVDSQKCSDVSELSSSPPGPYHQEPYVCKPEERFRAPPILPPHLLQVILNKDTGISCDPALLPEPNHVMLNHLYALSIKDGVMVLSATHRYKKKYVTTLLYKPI

[5] = target: T2, AMP-activated protein kinase (AMPK) alpha-1/beta-1/gamma-1 (Homo sapiens); details: at 10 µM
[6] = target: T3, AMP-activated protein kinase, AMPK (Homo sapiens) (UniProt P54646+O43741+P54619+Q9UGJ0+Q9Y478+Q13131+Q9UGI9); details: at 1 µM
[7] = target: T3, AMP-activated protein kinase, AMPK (Homo sapiens); details: at 10 µM
[8] = target: T4, NUAK family SNF1-like kinase 1 (Homo sapiens) (UniProt O60285); details: at 1 µM
T4 sequence (whole entry): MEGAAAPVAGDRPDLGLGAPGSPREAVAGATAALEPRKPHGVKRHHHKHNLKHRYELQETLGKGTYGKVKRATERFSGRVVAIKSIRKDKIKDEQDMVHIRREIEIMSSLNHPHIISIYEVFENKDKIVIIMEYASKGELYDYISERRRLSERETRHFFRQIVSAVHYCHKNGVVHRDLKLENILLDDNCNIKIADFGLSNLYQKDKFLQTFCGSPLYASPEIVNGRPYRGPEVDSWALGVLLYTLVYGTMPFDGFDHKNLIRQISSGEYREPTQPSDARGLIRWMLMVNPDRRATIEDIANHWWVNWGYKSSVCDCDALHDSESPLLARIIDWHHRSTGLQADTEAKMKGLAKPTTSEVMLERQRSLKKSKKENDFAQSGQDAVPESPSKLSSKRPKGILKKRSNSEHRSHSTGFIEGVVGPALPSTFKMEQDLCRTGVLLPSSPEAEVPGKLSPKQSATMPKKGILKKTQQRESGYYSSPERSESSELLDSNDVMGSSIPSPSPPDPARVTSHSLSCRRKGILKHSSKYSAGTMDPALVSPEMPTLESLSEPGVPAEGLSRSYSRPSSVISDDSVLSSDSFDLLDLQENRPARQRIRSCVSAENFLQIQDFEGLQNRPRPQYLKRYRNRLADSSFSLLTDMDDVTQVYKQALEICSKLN

[9] = target: T4, NUAK family SNF1-like kinase 1 (Homo sapiens); details: at 10 µM
[10] = target: T5, Mitogen-activated protein kinase kinase kinase 5 (Homo sapiens) (UniProt Q99683); details: at 1 µM
T5 sequence (whole entry): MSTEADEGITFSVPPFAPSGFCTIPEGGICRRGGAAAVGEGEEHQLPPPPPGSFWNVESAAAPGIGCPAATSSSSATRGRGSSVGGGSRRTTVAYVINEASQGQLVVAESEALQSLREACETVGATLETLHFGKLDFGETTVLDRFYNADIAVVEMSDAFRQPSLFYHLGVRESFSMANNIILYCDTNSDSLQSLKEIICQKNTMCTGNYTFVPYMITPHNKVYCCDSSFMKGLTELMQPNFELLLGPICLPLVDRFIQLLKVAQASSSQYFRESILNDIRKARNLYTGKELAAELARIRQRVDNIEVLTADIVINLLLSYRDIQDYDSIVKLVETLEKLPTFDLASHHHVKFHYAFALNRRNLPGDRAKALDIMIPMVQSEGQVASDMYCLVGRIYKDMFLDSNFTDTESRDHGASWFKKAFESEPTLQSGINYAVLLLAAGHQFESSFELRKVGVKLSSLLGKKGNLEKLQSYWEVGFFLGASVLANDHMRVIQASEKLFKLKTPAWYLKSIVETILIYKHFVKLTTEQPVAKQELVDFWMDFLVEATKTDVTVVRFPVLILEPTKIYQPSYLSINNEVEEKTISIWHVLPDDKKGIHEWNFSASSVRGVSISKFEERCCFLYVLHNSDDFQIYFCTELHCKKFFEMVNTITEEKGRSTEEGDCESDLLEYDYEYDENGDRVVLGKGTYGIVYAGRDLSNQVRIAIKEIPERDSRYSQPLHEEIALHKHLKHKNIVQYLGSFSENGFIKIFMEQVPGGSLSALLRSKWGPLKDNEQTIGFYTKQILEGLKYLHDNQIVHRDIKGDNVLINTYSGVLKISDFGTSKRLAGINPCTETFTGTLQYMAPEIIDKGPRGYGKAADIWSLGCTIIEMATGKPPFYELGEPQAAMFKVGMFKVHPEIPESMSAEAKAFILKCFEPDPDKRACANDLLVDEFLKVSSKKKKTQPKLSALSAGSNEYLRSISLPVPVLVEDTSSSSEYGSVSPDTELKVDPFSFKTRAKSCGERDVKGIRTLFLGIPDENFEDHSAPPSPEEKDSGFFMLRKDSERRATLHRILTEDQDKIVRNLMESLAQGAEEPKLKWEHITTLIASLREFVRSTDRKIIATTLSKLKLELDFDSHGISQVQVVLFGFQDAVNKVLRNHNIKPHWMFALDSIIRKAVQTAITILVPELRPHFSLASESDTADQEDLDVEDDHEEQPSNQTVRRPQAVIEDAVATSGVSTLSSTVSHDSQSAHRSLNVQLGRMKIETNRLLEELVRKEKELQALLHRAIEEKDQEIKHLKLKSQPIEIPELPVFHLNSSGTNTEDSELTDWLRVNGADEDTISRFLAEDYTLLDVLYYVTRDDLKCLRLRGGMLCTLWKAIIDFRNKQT

Sequence of ALK tyrosine kinase receptor (Homo sapiens) (Q9UM73 19-1620 limits assumed): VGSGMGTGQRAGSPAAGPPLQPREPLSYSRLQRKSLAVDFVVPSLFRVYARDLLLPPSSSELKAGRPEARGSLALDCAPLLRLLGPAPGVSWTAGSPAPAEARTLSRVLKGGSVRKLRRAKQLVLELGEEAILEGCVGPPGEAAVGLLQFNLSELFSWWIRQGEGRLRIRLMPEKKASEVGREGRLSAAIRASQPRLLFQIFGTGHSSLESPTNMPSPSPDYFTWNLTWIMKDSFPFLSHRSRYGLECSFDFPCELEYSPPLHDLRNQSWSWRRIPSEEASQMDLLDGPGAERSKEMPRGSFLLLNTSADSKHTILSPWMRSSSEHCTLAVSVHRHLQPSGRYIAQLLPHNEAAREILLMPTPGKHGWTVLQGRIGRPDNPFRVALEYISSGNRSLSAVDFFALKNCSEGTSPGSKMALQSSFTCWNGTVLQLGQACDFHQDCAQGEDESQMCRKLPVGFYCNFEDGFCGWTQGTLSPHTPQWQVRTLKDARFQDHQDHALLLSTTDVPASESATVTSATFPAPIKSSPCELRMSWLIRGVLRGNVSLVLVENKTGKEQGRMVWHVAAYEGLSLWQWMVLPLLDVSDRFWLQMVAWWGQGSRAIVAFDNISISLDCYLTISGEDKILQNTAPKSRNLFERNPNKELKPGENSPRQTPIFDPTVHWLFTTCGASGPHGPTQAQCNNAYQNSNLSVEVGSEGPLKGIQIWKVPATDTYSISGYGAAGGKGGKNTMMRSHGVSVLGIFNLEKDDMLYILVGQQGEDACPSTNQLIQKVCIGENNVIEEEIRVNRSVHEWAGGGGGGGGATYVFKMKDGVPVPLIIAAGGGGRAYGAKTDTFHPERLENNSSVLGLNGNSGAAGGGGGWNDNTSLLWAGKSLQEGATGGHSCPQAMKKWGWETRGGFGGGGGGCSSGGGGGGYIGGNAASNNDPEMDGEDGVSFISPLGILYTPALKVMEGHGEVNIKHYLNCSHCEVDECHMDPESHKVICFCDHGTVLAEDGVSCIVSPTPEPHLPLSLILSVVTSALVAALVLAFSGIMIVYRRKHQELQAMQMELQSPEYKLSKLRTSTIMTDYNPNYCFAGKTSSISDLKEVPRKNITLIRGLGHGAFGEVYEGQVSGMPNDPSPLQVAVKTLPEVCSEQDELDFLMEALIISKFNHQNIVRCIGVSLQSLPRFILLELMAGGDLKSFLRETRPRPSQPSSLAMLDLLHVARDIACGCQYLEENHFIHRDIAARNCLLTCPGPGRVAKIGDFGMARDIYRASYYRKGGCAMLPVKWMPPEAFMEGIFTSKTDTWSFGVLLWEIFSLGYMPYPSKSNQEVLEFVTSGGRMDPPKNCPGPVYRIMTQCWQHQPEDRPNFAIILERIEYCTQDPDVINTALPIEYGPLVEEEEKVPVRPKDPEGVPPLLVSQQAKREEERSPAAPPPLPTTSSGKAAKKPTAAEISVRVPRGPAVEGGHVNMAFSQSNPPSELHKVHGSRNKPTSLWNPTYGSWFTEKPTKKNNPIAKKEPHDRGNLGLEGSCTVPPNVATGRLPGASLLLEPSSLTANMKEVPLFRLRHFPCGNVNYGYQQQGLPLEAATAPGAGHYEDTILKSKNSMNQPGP

Compound: CCOc1cc2ncnc(Nc3cccc(Br)c3)c2cc1OCC
- residual activity [1]: 39%
- residual activity [2]: 125%
- residual activity [3]: 91%
- residual activity [4]: 84%
- residual activity [5]: 57%
- residual activity [6]: 79%
- residual activity [7]: 57%
- residual activity [8]: 87%
- residual activity [9]: 57%
- residual activity [10]: 115%

Compound: Nc1ccc2ncnc(NCCc3ccc(Oc4ccccc4)cc3)c2c1
- residual activity [1]: 67%
- residual activity [2]: 102%
- residual activity [3]: 103%
- residual activity [4]: 51%
- residual activity [5]: 28%
- residual activity [6]: 65%
- residual activity [7]: 42%
- residual activity [8]: 108%
- residual activity [9]: 23%
- residual activity [10]: 87%

Compound: CC#CC(=O)Nc1cc2c(Nc3ccc(F)c(Cl)c3)ncnc2cn1
- residual activity [1]: 81%
- residual activity [2]: 137%
- residual activity [3]: 99%
- residual activity [4]: 99%
- residual activity [5]: 84%
- residual activity [6]: 79%
- residual activity [7]: 74%
- residual activity [8]: 95%
- residual activity [9]: 86%
- residual activity [10]: 104%

Compound: Oc1c2ccccc2c2c3c(cccc13)N=N2
- residual activity [1]: 29%
- residual activity [2]: 86%
- residual activity [3]: 84%
- residual activity [4]: 64%
- residual activity [5]: 24%
- residual activity [6]: 69%
- residual activity [7]: 28%
- residual activity [8]: 28%
- residual activity [9]: 17%
- residual activity [10]: 36%

Compound: CNc1cc2c(Nc3cccc(Br)c3)ncnc2cn1
- residual activity [1]: 72%
- residual activity [2]: 121%
- residual activity [3]: 116%
- residual activity [4]: 100%
- residual activity [5]: 80%
- residual activity [6]: 91%
- residual activity [7]: 86%
- residual activity [8]: 100%
- residual activity [9]: 80%
- residual activity [10]: 103%

Compound: COc1cccc(-c2cc(=O)c3ccccc3o2)c1N
- residual activity [1]: 83%
- residual activity [2]: 111%
- residual activity [3]: 108%
- residual activity [4]: 101%
- residual activity [5]: 96%
- residual activity [6]: 98%
- residual activity [7]: 94%
- residual activity [8]: 109%
- residual activity [9]: 93%
- residual activity [10]: 119%

Compound: CCN(CC)CCCCN1c2ccccc2Oc2ccc(Cl)cc21
- residual activity [1]: 132%
- residual activity [2]: 136%
- residual activity [3]: 100%
- residual activity [4]: 116%
- residual activity [5]: 100%
- residual activity [6]: 131%
- residual activity [7]: 112%
- residual activity [8]: 115%
- residual activity [9]: 87%
- residual activity [10]: 96%

Compound: COc1cc2ncnc(N3CCN(C(=O)Nc4ccc(Oc5ccccc5)cc4)CC3)c2cc1OC
- residual activity [1]: 49%
- residual activity [2]: 104%
- residual activity [3]: 97%
- residual activity [4]: 79%
- residual activity [5]: 97%
- residual activity [6]: 99%
- residual activity [7]: 101%
- residual activity [8]: 107%
- residual activity [9]: 82%
- residual activity [10]: 79%
